Out of some 5,500 compounds screened, about 2,000 (36%) were called active. About 18% were inconclusive and are not listed. Cut-off read from the data, not from the text of the source: active = normalized growth mostly below about 0.91 (no sharp cut-off); inconclusive = no clear call, values can overlap the other calls; inactive = mostly above about 0.92. Some of the results follow.
Assay: chemical genetic growth profiling, strain panel (AID 1159580);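 note: tested at 20 µM; growth read once vehicle control cultures reached saturation at 30 °C; 1 = growth at the plate median or of vehicle wells; lower values mean less growth of the strain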
Details: growth OD

Measured: normalized growth

COc1ccc(C(CN(C)C)C2(O)CCCCC2)cc1 (stereo unspecified)
inactive: S. cerevisiae deletion strains, locus YKL009W, strain mrt4, stronger effect = lower value 0.978 | S. cerevisiae deletion strains, locus YKL068W, stronger effect = lower value 0.996 | S. cerevisiae deletion strains, locus YKL085W, strain MDH1 (second series), stronger effect = lower value 0.994 | S. cerevisiae deletion strains, locus YKL085W, strain MDH1, stronger effect = lower value 0.994 | S. cerevisiae deletion strains, locus YKL160W, strain elf1, stronger effect = lower value 0.97 | S. cerevisiae deletion strains, locus YKL190W, strain CNB1, stronger effect = lower value 1 | S. cerevisiae deletion strains, locus YKR001C, strain vps1, stronger effect = lower value 0.977 | S. cerevisiae deletion strains, locus YKR026C, strain gcn3, stronger effect = lower value 0.994 | S. cerevisiae deletion strains, locus YKR091W, strain srl3, stronger effect = lower value 0.969 | S. cerevisiae deletion strains, locus YLL001W, strain dnm1, stronger effect = lower value 0.981 | S. cerevisiae deletion strains, locus YLL026W, stronger effect = lower value 0.997 | S. cerevisiae deletion strains, locus YLL041C, strain sdh2, stronger effect = lower value 0.979 | S. cerevisiae deletion strains, locus YLR027C, strain aat2, stronger effect = lower value 0.989 | S. cerevisiae deletion strains, locus YLR039C, strain RIC1, stronger effect = lower value 1.05 | S. cerevisiae deletion strains, locus YLR058C, strain SHM2, stronger effect = lower value 1.01 | S. cerevisiae deletion strains, locus YLR102C, strain apc9, stronger effect = lower value 0.989 | S. cerevisiae deletion strains, locus YLR113W, strain HOG1, stronger effect = lower value 1.04 | S. cerevisiae deletion strains, locus YLR221C, strain rsa3, stronger effect = lower value 1.01 | S. cerevisiae deletion strains, locus YLR258W, strain gsy2, stronger effect = lower value 0.978 | S. cerevisiae deletion strains, locus YLR262C, strain YPT6 (second series), stronger effect = lower value 0.966 | S. cerevisiae deletion strains, locus YLR262C, strain YPT6, stronger effect = lower value 1.03 | S. cerevisiae deletion strains, locus YLR268W, strain sec22, stronger effect = lower value 0.981 | S. cerevisiae deletion strains, locus YLR320W, strain mms22, stronger effect = lower value 1.02 | S. cerevisiae deletion strains, locus YLR330W, strain CHS5, stronger effect = lower value 1.01 | S. cerevisiae deletion strains, locus YLR342W, strain FKS1 (second series), stronger effect = lower value 1.03 | S. cerevisiae deletion strains, locus YLR342W, strain FKS1, stronger effect = lower value 0.976 | S. cerevisiae deletion strains, locus YLR357W, strain rsc2, stronger effect = lower value 0.936 | S. cerevisiae deletion strains, locus YLR370C, strain arc18, stronger effect = lower value 0.989 | S. cerevisiae deletion strains, locus YLR371W, strain rom2, stronger effect = lower value 0.985 | S. cerevisiae deletion strains, locus YLR384C, strain iki3, stronger effect = lower value 0.996 | S. cerevisiae deletion strains, locus YLR418C, strain cdc73, stronger effect = lower value 0.96 | S. cerevisiae deletion strains, locus YML016C, strain PPZ1, stronger effect = lower value 1.01 | S. cerevisiae deletion strains, locus YML032C, strain rad52, stronger effect = lower value 0.991 | S. cerevisiae deletion strains, locus YML120C, strain ndi1, stronger effect = lower value 1 | S. cerevisiae deletion strains, locus YML124C, strain tub3, stronger effect = lower value 0.989 | S. cerevisiae deletion strains, locus YMR058W, strain fet3, stronger effect = lower value 0.989 | S. cerevisiae deletion strains, locus YMR078C, strain ctf18, stronger effect = lower value 0.993 | S. cerevisiae deletion strains, locus YMR125W, strain sto1, stronger effect = lower value 0.919 | S. cerevisiae deletion strains, locus YMR129W, stronger effect = lower value 0.993 | S. cerevisiae deletion strains, locus YMR205C, strain PFK2, stronger effect = lower value 0.998 | S. cerevisiae deletion strains, locus YMR223W, strain ubp8, stronger effect = lower value 0.99 | S. cerevisiae deletion strains, locus YMR231W, strain pep5, stronger effect = lower value 0.978 | S. cerevisiae deletion strains, locus YMR263W, strain SAP30, stronger effect = lower value 1.01 | S. cerevisiae deletion strains, locus YMR307W, strain GAS1, stronger effect = lower value 1 | S. cerevisiae deletion strains, locus YNL067W, strain RPL9B, stronger effect = lower value 0.991 | S. cerevisiae deletion strains, locus YNL071W, strain lat1, stronger effect = lower value 1 | S. cerevisiae deletion strains, locus YNL128W, strain TEP1, stronger effect = lower value 1.01 | S. cerevisiae deletion strains, locus YNL153C, strain GIM3, stronger effect = lower value 1.01 | S. cerevisiae deletion strains, locus YNL183C, strain NPR1, stronger effect = lower value 0.969 | S. cerevisiae deletion strains, locus YNL209W, strain ssb2, stronger effect = lower value 0.981 | S. cerevisiae deletion strains, locus YNL233W, strain BNI4, stronger effect = lower value 1.02 | S. cerevisiae deletion strains, locus YNL248C, strain rpa49, stronger effect = lower value 0.925 | S. cerevisiae deletion strains, locus YNL250W, strain rad50, stronger effect = lower value 0.993 | S. cerevisiae deletion strains, locus YNL271C, strain bni1, stronger effect = lower value 0.987 | S. cerevisiae deletion strains, locus YNL298W, strain CLA4, stronger effect = lower value 0.991 | S. cerevisiae deletion strains, locus YNL307C, strain MCK1, stronger effect = lower value 0.981 | S. cerevisiae deletion strains, locus YNL322C, strain KRE1 (second series), stronger effect = lower value 0.965 | S. cerevisiae deletion strains, locus YNL322C, strain KRE1, stronger effect = lower value 1.01 | S. cerevisiae deletion strains, locus YNR049C, strain mso1, stronger effect = lower value 0.982 | S. cerevisiae deletion strains, locus YNR052C, strain pop2, stronger effect = lower value 0.998 | S. cerevisiae deletion strains, locus YOL006C, strain TOP1, stronger effect = lower value 1.04 | S. cerevisiae deletion strains, locus YOL012C, strain htz1 0.805 | S. cerevisiae deletion strains, locus YOL147C, strain pex11, stronger effect = lower value 0.984 | S. cerevisiae deletion strains, locus YOR001W, strain rrp6, stronger effect = lower value 1.01 | S. cerevisiae deletion strains, locus YOR061W, strain CKA2, stronger effect = lower value 1.01 | S. cerevisiae deletion strains, locus YOR069W, strain VPS5, stronger effect = lower value 0.995 | S. cerevisiae deletion strains, locus YOR070C, strain gyp1, stronger effect = lower value 0.986 | S. cerevisiae deletion strains, locus YOR080W, strain dia2, stronger effect = lower value 0.973 | S. cerevisiae deletion strains, locus YOR083W, strain WHI5, stronger effect = lower value 0.932 | S. cerevisiae deletion strains, locus YOR106W, strain vam3, stronger effect = lower value 0.967 | S. cerevisiae deletion strains, locus YOR136W, strain idh2, stronger effect = lower value 0.986 | S. cerevisiae deletion strains, locus YOR144C, strain elg1, stronger effect = lower value 0.998 | S. cerevisiae deletion strains, locus YOR184W, strain ser1, stronger effect = lower value 1 | S. cerevisiae deletion strains, locus YOR231W, strain MKK1, stronger effect = lower value 1.01 | S. cerevisiae deletion strains, locus YOR265W, strain rbl2, stronger effect = lower value 0.989 | S. cerevisiae deletion strains, locus YOR270C, strain vph1, stronger effect = lower value 0.945 | S. cerevisiae deletion strains, locus YOR290C, strain snf2, stronger effect = lower value 0.974 | S. cerevisiae deletion strains, locus YOR316C, strain cot1, stronger effect = lower value 0.999 | S. cerevisiae deletion strains, locus YPL051W, strain arl3, stronger effect = lower value 0.994 | S. cerevisiae deletion strains, locus YPL055C, strain LGE1, stronger effect = lower value 1.03 | S. cerevisiae deletion strains, locus YPL078C, strain atp4, stronger effect = lower value 0.969 | S. cerevisiae deletion strains, locus YPL106C, strain sse1, stronger effect = lower value 0.977 | S. cerevisiae deletion strains, locus YPL240C, strain hsp82, stronger effect = lower value 0.996 | S. cerevisiae deletion strains, locus YPL241C, strain CIN2, stronger effect = lower value 1 | S. cerevisiae deletion strains, locus YPL256C, strain CLN2, stronger effect = lower value 0.992 | S. cerevisiae deletion strains, locus YPR119W, strain clb2, stronger effect = lower value 0.993 | S. cerevisiae deletion strains, locus YPR141C, strain kar3, stronger effect = lower value 0.991 | S. cerevisiae deletion strains, locus YPR163C, strain tif3, stronger effect = lower value 0.984 | S. cerevisiae deletion strains, locus YPR167C, strain met16, stronger effect = lower value 0.989 | S. cerevisiae deletion strains, strain wtn01, stronger effect = lower value 0.983 | S. cerevisiae strains, strain wild type, stronger effect = lower value 1

From PubChem BioAssay AID1159580 (chemical genetic matrix, 2015)
